Here are results for 52 molecules from PubChem BioAssay AID588342 (National Center for Advancing Translational Sciences (NCATS), 2011).

The whole screen tested about 360,000 compounds, of which about 25,000 (6.9%) were called active. Another 9% or so got no clear call; they are omitted. This excerpt belongs to a sample that is enriched for actives. Values without a mark were called inactive. Calls follow the shape of the dose curve; as a rule, active = well fitted inhibition curve with a large enough effect; inconclusive = small, poorly fitted or top-dose-only effect; inactive = flat fitted curve, though single readings scatter.
Potency is read from the fitted curve at half-maximal effect.

Luciferin 4-monooxygenase (Photinus pyralis), sequence (P08659 whole entry, looked up): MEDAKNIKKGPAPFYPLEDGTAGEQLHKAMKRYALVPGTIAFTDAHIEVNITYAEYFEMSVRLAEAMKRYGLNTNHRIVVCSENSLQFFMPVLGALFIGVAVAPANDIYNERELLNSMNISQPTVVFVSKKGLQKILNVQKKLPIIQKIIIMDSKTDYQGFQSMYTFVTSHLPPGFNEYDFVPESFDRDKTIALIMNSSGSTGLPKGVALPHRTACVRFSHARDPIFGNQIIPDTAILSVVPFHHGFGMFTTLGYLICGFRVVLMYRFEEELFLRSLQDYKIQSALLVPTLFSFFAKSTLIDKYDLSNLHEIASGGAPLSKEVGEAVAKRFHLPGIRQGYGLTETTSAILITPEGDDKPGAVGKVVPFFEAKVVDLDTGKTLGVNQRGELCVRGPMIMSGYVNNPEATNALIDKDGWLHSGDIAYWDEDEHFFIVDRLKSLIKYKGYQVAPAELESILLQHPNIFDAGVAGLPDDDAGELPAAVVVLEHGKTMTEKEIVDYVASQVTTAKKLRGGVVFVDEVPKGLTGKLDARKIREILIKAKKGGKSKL

For the experiment, the target named is Luciferin 4-monooxygenase (Photinus pyralis) (UniProt P08659). The experiment is described as follows: qHTS profiling assay for firefly luciferase inhibitor/activator using purifed enzyme and Km concentrations of substrates (counterscreen for miR-21 project). Also: nearly all actives have a fitted effect of over 55% in size.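 As to activity change, negative = inhibition: plate controls were vehicle for no effect and reference inhibitor for full effect.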 As to conditions: purified FLuc, luminescence inhibition; series mostly up to 57.5 µM; activity change, negative = inhibition: at the top concentration. The method in brief:
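Biochemical qHTS of compounds, final roughly 60 µM downward over six points, against 10 nM purified firefly luciferase using Km concentrations of substrates (10 uM D-luciferin, 10 uM ATP) in Tris acetate pH 7.5 buffer; luminescence output.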
As for `CCOc1ccc(NC(=O)CC2C(=O)N(c3cccc(OC)c3)C(=O)N2C2CCCCC2)cc1` (configuration not stated), the “activity change, negative = inhibition” value was -4.52%.

Consider `O=C(COc1ncnc2c(Cl)cc(Cl)cc12)N1CCN(S(=O)(=O)c2ccccc2)CC1`, for which the “activity change, negative = inhibition” value was -0.709%.

In the case of `CCOc1cccc(NC(=O)Cn2nc(-c3ccc4c(c3)OCCO4)ccc2=O)c1`, the “activity change, negative = inhibition” value is 0.206%.

In the case of `CCOc1ccc(S(=O)(=O)NCCC(=O)NCC2CCCO2)cc1` (configuration not stated), the “activity change, negative = inhibition” value is 2.24%.

As to `CCCc1c(C(=O)O)cnn1-c1ccc(Cl)cc1`, the “activity change, negative = inhibition” value is 3.22%.

As to `COc1ccc(N2CCN(Cc3nc4c(c(=O)[nH]c(=O)n4C)n3Cc3ccc(Cl)cc3)CC2)cc1`, the “activity change, negative = inhibition” value is -1.19%.

As to `Cc1oc2ncn(CC(C)C)c(=O)c2c1C(=O)N1CCN(c2ccccc2F)CC1`, the “activity change, negative = inhibition” value was 6.38%.

As for `O=C(NCc1ccco1)c1sc2cccc(F)c2c1Cl`, the “activity change, negative = inhibition” value is -16.5%.

`COc1cccc(-c2nc3cc(C)ccc3o2)c1`: the Potency is 0.757 µM (active).

In the case of `Cc1cccc(C(=O)Nc2ccc(-c3nc4ncccc4o3)cc2C)c1`, the “activity change, negative = inhibition” value is -1.32%.

Turning to `COc1ccc(-c2nn3c(=O)cc(CN4CCN(C(=O)c5ccc(OC)c(OC)c5)CC4)nc3s2)cc1`, the “activity change, negative = inhibition” value was -1.63%.

With `O=C(CSc1nnc(SCc2ccc(Cl)cc2)s1)N/N=C/c1ccccc1Cl`, the Potency is 6.01 µM (active).

As for `CCN1C(=O)/C(=C2/Sc3ccccc3N2CCCS(=O)(=O)O)SC1=S`, the “activity change, negative = inhibition” value is -7.47%.

As for `Clc1ccccc1CSc1nncn2c1cc1occc12`, the “activity change, negative = inhibition” value is -11.8%.

With `COc1cc(OC)c(C2C=C(C(=O)O)Nc3ncnn32)cc1OC` (configuration not stated), the “activity change, negative = inhibition” value is -6.74%.

Consider `CCOc1cc(-c2nnc(SCC(=O)NC3CCCC3)nc2-c2ccc(OC)c(OCC)c2)ccc1OC`, for which the “activity change, negative = inhibition” value was -2.08%.

Regarding `CCC(C)NC(=O)c1ccc(NC(=O)CC2SC(N3CCCCC3)=NC2=O)cc1` (configuration not stated), the “activity change, negative = inhibition” value was -2.3%.

Consider `CCN(C(=O)c1sc2cc(OC)ccc2c1Cl)c1ccccc1`, for which the “activity change, negative = inhibition” value is -0.333%.

Consider `Cc1cc(C)cc(NC(=O)CSc2nc(=O)n(CCN3CCOCC3)c3c2CCC3)c1`, for which the “activity change, negative = inhibition” value is -2.95%.

Regarding `CCCC(=O)Nc1cc(C(=O)NCc2ccc(OC)cc2)ccc1S(=O)(=O)c1ccc(Cl)cc1`, the “activity change, negative = inhibition” value was -3.23%.

With `COc1cc(C(=O)N2CCC(c3ccncc3)CC2)cc(OC)c1OC`, the “activity change, negative = inhibition” value is -0.564%.

With `COc1ccc(-c2cc(NCc3ccc(F)cc3)n3cnnc3n2)cc1`, the “activity change, negative = inhibition” value is -7.12%.

Regarding `CCOC(=O)c1ccc(NC(=O)CSc2nc3c([nH]c4ccccc43)c(=O)n2C)cc1`, the “activity change, negative = inhibition” value was 2.26%.

`CCOC(=O)c1c(-c2ccc(C)cc2)csc1/N=C(\C)C1=C(O)c2ccccc2C1=O`: the Potency is 2.69 µM (active).

With `CC(C)C(=O)Nc1ccc2c(c1)oc1ccccc12`, the Potency was 2.69 µM (active).

As to `Nc1nnnn1CC(=O)N/N=C/c1ccc(-c2cccc(Cl)c2)o1`, the “activity change, negative = inhibition” value is 6.74%.

As to `C=CCn1cc(Cl)cc(C(=O)Nc2ccccc2)c1=O`, the Potency is 16.9 µM (active).

Take `CCC1SC(CC)C(=O)N(CC(=O)NC2CCCCC2)C1=O` (configuration not stated): the “activity change, negative = inhibition” value was 5.3%.

With `COc1cc(C(C)=O)ccc1OC(C)C(=O)Nc1ccc(S(=O)(=O)N2CCCC2)cc1` (configuration not stated), the “activity change, negative = inhibition” value is -1.45%.

Turning to `CCOc1cc(/C=C2\C(=N)N3N=C(C)SC3=NC2=O)ccc1OCCOc1ccccc1`, the “activity change, negative = inhibition” value was 1.67%.

For `Cc1ccc(C)c(OCC(=O)Nc2sc3c(c2C#N)CCCC3)c1C`, the “activity change, negative = inhibition” value was -19.4%.

In the case of `COc1ccc(NS(=O)(=O)c2cc(NC(=O)/C=C/c3cc(OC)c(OC)c(OC)c3)ccc2N2CCCCC2)cc1`, the “activity change, negative = inhibition” value is -2%.

As for `COc1ccc(CNC(=O)C(=O)N2CCC3(CC2)OCCN3S(=O)(=O)c2ccc(C)cc2)cc1`, the “activity change, negative = inhibition” value was -1.75%.

Regarding `COc1cc(C(=O)NC(=S)NCc2ccco2)cc(OC)c1OC`, the “activity change, negative = inhibition” value was 6.72%.

For the molecule `Cc1ncc(CC(=O)n2cc(C(=O)c3cc(Cl)ccc3O)cn2)s1`, the “activity change, negative = inhibition” value is 1.29%.

Turning to `COc1ccc(NC(=O)C(=O)NCc2ccco2)cc1`, the “activity change, negative = inhibition” value is -8.25%.

Consider `CCn1c(CNC(=O)c2ccccc2)nnc1SCC(=O)N1CCN(c2ccccc2)CC1`, for which the “activity change, negative = inhibition” value is 1.04%.

Regarding `Cc1cc(O)c(C(c2ccccc2)N2CCN(c3ccccc3F)CC2)c(=O)n1Cc1ccco1` (configuration not stated), the “activity change, negative = inhibition” value was -13.9%.

As for `COc1ccc(CNC(=O)/C(C#N)=C/c2cccc(OC)c2OC)cc1`, the Potency entry was “inactive”.

Regarding `Cn1nnnc1SCCCNCc1ccc(Cl)cc1`, the “activity change, negative = inhibition” value is -1.11%.

Take `CC(=O)NN1C(=O)c2ccccc2NC1c1ccccc1` (configuration not stated): the “activity change, negative = inhibition” value is 2.23%.

For the molecule `CCOc1ccc(NC(=O)NNC(=O)c2ccc(Cl)cc2Cl)cc1`, the “activity change, negative = inhibition” value was -1%.

On to `N#Cc1c(NC(=O)C2CC(Cl)=CCC2C(=O)O)sc2c1CCCCC2` (configuration not stated), for which the “activity change, negative = inhibition” value was -24.5%.

Consider `O=C(Nc1ccc2c(c1)OCCO2)c1cnccn1`, for which the Potency was 12 µM (active).

Regarding `COc1ccc(-n2nc(C(=O)NCCc3ccc(Cl)cc3)c3c4ccccc4n(C)c3c2=O)cc1Cl`, the “activity change, negative = inhibition” value is -1.63%.

As to `Cc1nc(Cl)cc(N/N=C/c2ccccc2)n1`, the Potency is 16.9 µM (active).

For `CC(=O)c1ccc(NC(=O)CSc2nnc(NC(=O)Nc3ccccc3)s2)cc1`, the Potency was 0.478 µM (active).

With `O=[N+]([O-])c1ccc(S(=O)(=O)Nc2cccc(-c3ccc(N4CCCC4)nn3)c2)cc1`, the Potency is 12 µM (active).

`COC(=O)CN(c1nc(C)c(Cl)c(OC)n1)S(=O)(=O)c1ccc(C)cc1`: the “activity change, negative = inhibition” value was 0.585%.

As to `N#Cc1c(NC(=O)CCCl)sc2c1CCCCC2`, the “activity change, negative = inhibition” value was -9.16%.

For the molecule `Cc1cc(C)c(NC(=O)Cn2c(SCC(=O)NCc3ccccc3)nc3ccccc32)c(C)c1`, the “activity change, negative = inhibition” value is -0.811%.

Consider `O=c1oc(-c2ccco2)nc2sc3c(c12)CCCCC3`, for which the Potency was 0.675 µM (active).
